Entries with a potency or affinity are not part of this list.
Each molecule was assayed on Escherichia coli. Settings: Concentration 20 uM; ASSAY_TEST Inhibition of Bacterial Growth; detection method Absorption (OD600); MEDIA CAMHB; plate type 384well; NBS; CORNING #3640; time 18 hr.

Structure (SMILES)	Inhibition
CCOc1ccc2cc(-c3nn(C(C)(C)C)c(N)c3C(N)=O)cnc2c1.Cl	7.93%
O=C(C(Cc1c[nH]c2ccccc12)NS(=O)(=O)c1ccc(Cl)cc1)N1CCCCC1 (stereo unspecified)	4.17%
Cc1c[nH]c(CCNC(=O)c2cc(-c3ccc(Cl)cc3)cs2)n1	10.78%
Cc1nc2ccccn2c1C(=O)NCc1ccc(Cl)cc1	5.6%
COC(=O)c1c(NC(=O)c2c(F)c(F)c(F)c(F)c2F)sc2c1CCCCC2	6.57%
O=C(CN1CCOCC1)Nc1ccc2ncnc(Nc3ccc(OCc4cccc(F)c4)c(Cl)c3)c2c1	4.06%
CCc1nc2ccc(C(=O)NCc3ccc4c(c3)OCO4)cn2c1N(C)Cc1cccs1	-1.74%
CC(C)/N=c1\cc2n(-c3ccc(Cl)cc3)c3ccccc3nc-2cc1Nc1ccc(Cl)cc1 [CLOFAZIMINE]	9.66%
C[C@]1(O)C[C@@H](c2nc(-c3ccc4ccc(-c5ccccc5)nc4c3)c3c(N)nccn32)C1 [LINSITINIB]	6.95%
COc1cc(C(F)(F)F)nc2ccc(C)c(N)c12	5.11%
Nc1ncnc2c1ncn2C[C@@H](O)[C@@H](O)C(=O)O [ERITADENINE]	8.78%
CC(C)C(Oc1cccc2ccccc12)C(=O)O (stereo unspecified)	-2.25%
Cc1noc(C)c1COc1cccc(C(=O)N=c2[nH]cccc2C)c1	6.93%
CNC(=O)C1Cc2ccccc2N1C(=O)Cc1ccc(F)cc1 (stereo unspecified)	5.31%
Cc1noc(C)c1C(=O)N1CCCC(c2[nH]c3c(C)cccc3c2-c2ccncc2)C1 (stereo unspecified)	12.41%
CCn1cnc2c(Nc3cc(F)cc(F)c3)nc(C#N)nc21	12.2%
COc1cc(CN2CCC3(C=Cc4ccccc43)CC2)cc2c1OCO2	-2.88%
CCN(CC)C(=O)N1CCN(C)CC1 [DIETHYLCARBAMAZINE]	7.97%

Structure (SMILES)	Inhibition
FC(F)(F)c1nnc2ccc(Cl)nn12	1.56%
O=C(c1[nH]nc2c1CCCC2)N1CCN(Cc2ccc3c(c2)OCO3)CC1	7.99%
CS(=O)(=O)N1CCC(Cn2nc(Cc3cccc4ccccc34)c3c(N)ncnc32)CC1	3.3%
CS(=O)(=O)c1ccc(C(=O)N(CC2CCCO2)c2nc3ccccc3s2)cc1[N+](=O)[O-] (stereo unspecified)	7.54%
COc1ccc(S(=O)(=O)Nc2ccc(CN3CCN(C(=O)c4cccc(C#N)c4)CC3)cc2)cc1	-0.19%
COc1cccc(-c2cc3c(Nc4cccnc4)nccc3[nH]2)c1	-3.86%
Cc1ccc(NC(=O)c2cc(S(=O)(=O)NC(C)(C)C)ccc2C)nc1	8.11%
O=C(N[C@H](Cc1ccccc1)C(=O)Nc1ccccc1N1CCOCC1)c1cccs1	8.05%
CC1=Nc2ccc(Cl)cc2C(c2ccccc2)N1CCNC(=O)CN(C)C (stereo unspecified)	6.95%
Cc1nnc(NCc2cccc(Cl)c2)c2ccccc12	9.19%
Cc1ccc2cc(C3NC(=O)c4ccccc4N3)c(Cl)nc2c1 (stereo unspecified)	10.17%
N#Cc1ccc(-c2ccc(OCC(N)=O)cc2)cc1	-3.93%
Nc1ncc(-c2cn[nH]c2)cc1-c1nc2cc(Cl)cnc2[nH]1	5.12%
O=C(NC1CC1)c1ccc(CSCc2ccccc2Cl)o1	-1.44%
FC(F)(F)c1cccc(-c2nc3c(NCc4ccncc4)nccc3[nH]2)c1	5.83%
CCc1ccc([C@@H]2C[C@H](C(F)(F)F)n3ncc(C(=O)NCc4ccc(OC)cc4)c3N2)cc1	-1.62%
O=C(Nc1c(O)cccc1-c1nc2c(C(=O)O)cccc2o1)c1cc(-c2ccccc2)on1	-12.15%
O=C1COCc2ccc(Br)cc2N1Cc1ccc(C(F)(F)F)cc1	10.17%

— ChEMBL document CHEMBL4513149, “CO-ADD screening of MMV (CH) - MMV compounds” (2021)
